This note sets out measurements from PubChem BioAssay (NCI).

About 79,000 compounds went through this panel and 15% of them were active in at least one assay; those are over-represented in the sample as a whole. Values without a mark were called inactive. The source made the active and inactive calls. No stated cut-off is given here; in the data, active means growth inhibition above about 70%; inactive means the rest.

The nature of experiment [1]: NCI Yeast Anticancer Drug Screen. Data for the rad50 strain (AID 155).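 Further: 0% = growth of vehicle-only cultures of the same strain.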 To be noted: S. cerevisiae rad50 strain growth inhibition, stronger effect = higher value. An outline of the steps:
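DNA repair mutant yeast, compound exposure, growth read-out; inhibition is taken relative to vehicle.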

A short description of experiment [2]: NCI Yeast Anticancer Drug Screen. Data for the mec2-1 strain (AID 157). To be noted: S. cerevisiae mec2-1 strain, stronger effect = higher value. An outline of the steps: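 Strain: mec2-1 (DNA repair/cell cycle alteration). Compound exposure, then growth measured; inhibition expressed relative to vehicle.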
A short description of experiment [3]: NCI Yeast Anticancer Drug Screen. Data for the sgs1 mgt1 strain (AID 161).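 Further: 0% = growth of cultures given vehicle only.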 Conditions: S. cerevisiae sgs1 mgt1 strain, stronger effect = higher value. The procedure, abridged:
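Genetically altered yeast, compound exposure, growth inhibition relative to vehicle.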

The nature of experiment [4]: NCI Yeast Anticancer Drug Screen. Data for the cln2 rad14 strain (AID 165).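 Further: 0% = growth equal to vehicle treated cultures.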 To be noted: S. cerevisiae cln2 rad14 strain, stronger effect = higher value. The procedure, abridged: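 Compounds are applied to the cln2 rad14 yeast strain, and growth is then compared with that of vehicle-treated cultures to give inhibition.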
A short description of experiment [5]: NCI Yeast Anticancer Drug Screen. Data for the bub3 strain (AID 167). To be noted: S. cerevisiae bub3 mutant strain, stronger effect = higher value. An outline of the steps: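 In this screen, a yeast mutant lacking normal mitotic checkpoint function is challenged with compound. Relative growth versus vehicle gives the inhibition value.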
Experiment [6] in a line: NCI Yeast Anticancer Drug Screen. Data for the mlh1 rad18 strain (AID 175). To be noted: S. cerevisiae mlh1 rad18 strain growth inhibition, stronger effect = higher value. The procedure, abridged:
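Read-out is yeast growth inhibition, calculated against vehicle-only controls. The compound was applied to a strain engineered with DNA damage repair alterations.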

Where [7] appears, read: at 5.0 µM (retest, dose inferred, filed as 0.5).
Setting [8] is: at 50.0 µM (retest, dose inferred, filed as 5.0).

For the compound `CCc1cc2c([nH]c3ccccc32)c(C)c1CCN(C)C`, the growth inhibition is -1% in experiment [1] (setting [7]); 23% in experiment [1] (setting [8]); 35.1% in experiment [1] (at 50.0 µM); 4% in experiment [2] (setting [7]); 23% in experiment [2] (setting [8]); 3.65% in experiment [2] (at 50.0 µM). Besides, the growth inhibition in experiment [3] (setting [7]) was 3%; in experiment [3] (setting [8]) it was 46%; in experiment [3] (at 50.0 µM), 1.45%; in experiment [4] (setting [7]), -11%; in experiment [4] (setting [8]), 24%; in experiment [4] (at 50.0 µM) it was -14.6%. Besides, the growth inhibition in experiment [5] (setting [7]) was -9%; in experiment [5] (setting [8]), -5%; in experiment [5] (at 50.0 µM), 12.6%; in experiment [6] (setting [7]), -5%; in experiment [6] (setting [8]), 43%; in experiment [6] (at 50.0 µM), 69.8%.

In the case of `CCOC(=O)c1csc(/C=C/c2cc(OC)c(OC)c(OC)c2)n1`, the growth inhibition is 0% in experiment [1] (setting [7]); 3% in experiment [1] (setting [8]); -1.2% in experiment [1] (at 50.0 µM); -1% in experiment [2] (setting [7]); 1% in experiment [2] (setting [8]); 0.9% in experiment [2] (at 50.0 µM). Further, the growth inhibition in experiment [3] (setting [7]) was -2%; in experiment [3] (setting [8]) it was 41%; in experiment [3] (at 50.0 µM) it was 46.4%; in experiment [4] (setting [7]), -4%; in experiment [4] (setting [8]) it was -3%; in experiment [4] (at 50.0 µM), -19.5%. Moreover, the growth inhibition was 1% in experiment [5] (setting [7]); 6% in experiment [5] (setting [8]); 11.9% in experiment [5] (at 50.0 µM); -2% in experiment [6] (setting [7]); 3% in experiment [6] (setting [8]); -8.1% in experiment [6] (at 50.0 µM).

As for `COCCCNC(=O)SC`, the growth inhibition in experiment [1] (setting [7]) is 0%; in experiment [1] (setting [8]), -2%; in experiment [1] (at 50.0 µM) it was -9.65%; in experiment [2] (setting [7]), 2%; in experiment [2] (setting [8]), -1%; in experiment [2] (at 50.0 µM) it was -22.4%. In addition, the growth inhibition is 3% in experiment [3] (setting [7]); 2% in experiment [3] (setting [8]); -15.6% in experiment [3] (at 50.0 µM); -2% in experiment [4] (setting [7]); 0% in experiment [4] (setting [8]); 56.6% in experiment [4] (at 50.0 µM). For the same compound, the growth inhibition in experiment [5] (setting [7]) is 0%; in experiment [5] (setting [8]) it was 2%; in experiment [5] (at 50.0 µM), -6.85%; in experiment [6] (setting [7]), 0%; in experiment [6] (setting [8]), -2%; in experiment [6] (at 50.0 µM), 19.1%.

With `Cc1ccc(S(=O)(=O)n2c3c(c4ccccc42)CCN2C(=O)C(S(=O)(=O)c4ccccc4)=CCC32)cc1` (stereo not drawn), the growth inhibition in experiment [1] (setting [7]) was 65%; in experiment [1] (setting [8]), 97% (active); in experiment [1] (at 50.0 µM), 94.6% (active); in experiment [2] (setting [7]), 71% (active); in experiment [2] (setting [8]), 98% (active); in experiment [2] (at 50.0 µM), 95.7% (active). Besides, the growth inhibition is 74% (active) in experiment [3] (setting [7]); 98% (active) in experiment [3] (setting [8]); 97.5% (active) in experiment [3] (at 50.0 µM); 71% (active) in experiment [4] (setting [7]); 98% (active) in experiment [4] (setting [8]); 97.9% (active) in experiment [4] (at 50.0 µM). For the same compound, the growth inhibition in experiment [5] (setting [7]) was 29%; in experiment [5] (setting [8]) it was 97% (active); in experiment [5] (at 50.0 µM) it was 97.5% (active); in experiment [6] (setting [7]), 78% (active); in experiment [6] (setting [8]), 97% (active); in experiment [6] (at 50.0 µM), 95.8% (active).

For the compound `CCOc1ccc(-c2nc3ccc(-c4nc5ccc(N6CCN(C)CC6)cc5[nH]4)cc3[nH]2)cc1`, the growth inhibition is 28% in experiment [1] (setting [7]); 98% (active) in experiment [1] (setting [8]); 88.7% (active) in experiment [1] (at 50.0 µM); 23% in experiment [2] (setting [7]); 99% (active) in experiment [2] (setting [8]); 92.9% (active) in experiment [2] (at 50.0 µM). The growth inhibition is 42% in experiment [3] (setting [7]); 99% (active) in experiment [3] (setting [8]); 90.2% (active) in experiment [3] (at 50.0 µM); 31% in experiment [4] (setting [7]); 52% in experiment [4] (setting [8]); 91.5% (active) in experiment [4] (at 50.0 µM). Besides, the growth inhibition is 41% in experiment [5] (setting [7]); 98% (active) in experiment [5] (setting [8]); 89.1% (active) in experiment [5] (at 50.0 µM); 57% in experiment [6] (setting [7]); 98% (active) in experiment [6] (setting [8]); 89% (active) in experiment [6] (at 50.0 µM).

As to `OCCCNc1nc2ccc(Cl)cc2c2ccccc12`, the growth inhibition in experiment [1] (setting [7]) is 7%; in experiment [1] (setting [8]), 5%; in experiment [1] (at 50.0 µM) it was 23.6%; in experiment [2] (setting [7]) it was 2%; in experiment [2] (setting [8]), 2%; in experiment [2] (at 50.0 µM), 12.4%. Also, the growth inhibition was 6% in experiment [3] (setting [7]); 3% in experiment [3] (setting [8]); 25.7% in experiment [3] (at 50.0 µM); 5% in experiment [4] (setting [7]); 1% in experiment [4] (setting [8]); 2.7% in experiment [4] (at 50.0 µM). The growth inhibition in experiment [5] (setting [7]) was -3%; in experiment [5] (setting [8]) it was -4%; in experiment [5] (at 50.0 µM) it was 23.8%; in experiment [6] (setting [7]) it was -1%; in experiment [6] (setting [8]) it was 5%; in experiment [6] (at 50.0 µM), 70.5% (active).
